D1 ag: activates the human D1 dopamine receptor | activation, % at 2 µM | HEK293 T-REx D1 cells, calcium flux, agonist mode | P21728 | AID 504660 | actives 1% (n = 360,000); further: 0% is about no effect
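Inducible HEK293 T-REx D1 cells, force-coupled to calcium signalling, were plated at 4000 cells/well with tetracycline and held overnight at 30 C. After no-wash calcium dye loading, compound-evoked calcium rise over 180 s flagged agonists.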
TRHR enhancer: TRH receptor (human) allosteric enhancement; P34981; TRHR cells, fluo-8 calcium fluorescence, EC20 TRH enhancement; enhancement, % at 2 µM; actives 0.66% (n = 360,000); AID 493056; in the data active means enhancement above about 30%; further: 0% is about no effect
Target sequence (P34981 whole entry, looked up): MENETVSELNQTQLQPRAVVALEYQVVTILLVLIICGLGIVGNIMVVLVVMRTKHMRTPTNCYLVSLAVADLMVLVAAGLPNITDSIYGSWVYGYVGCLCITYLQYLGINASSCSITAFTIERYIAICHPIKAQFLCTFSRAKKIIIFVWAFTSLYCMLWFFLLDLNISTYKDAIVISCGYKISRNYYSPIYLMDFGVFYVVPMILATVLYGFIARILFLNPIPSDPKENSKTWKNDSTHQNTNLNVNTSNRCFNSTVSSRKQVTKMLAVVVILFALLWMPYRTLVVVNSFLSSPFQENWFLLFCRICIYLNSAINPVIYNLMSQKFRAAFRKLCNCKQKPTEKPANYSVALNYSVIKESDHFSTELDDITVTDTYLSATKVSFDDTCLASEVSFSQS
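TRHR-expressing cells loaded with fluo-8 calcium dye were read kinetically (ex 480/em 530) during compound addition, then stimulated with an EC20 of TRH (10 nM final). Enhancement of the Gq-mediated intracellular calcium response was scored.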
D1 antagonist: blocks dopamine activation of the human D1 receptor. HEK293 TREx D1 cells, calcium flux, dopamine EC80; stronger effect = lower value. actives 3.2% (n = 360,000). P21728. activity change, negative = inhibition, % at 10 µM; in the data active means activity change below about -30%; further: on the % scale 0 is the no-effect control and ±100 the full control effect
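Inducible Hek293 Trex D1 cells (tetracycline, overnight, 30 C). Calcium dye 30–90 min RT. Antagonist mode: EC80 dopamine added after 180 s compound read.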
TRHR ag: activates the human TRH receptor; P34981; TRHR cells, calcium flux fluo-8, FDSS agonist mode; activation, % at 2 µM; actives 0.18% (n = 360,000); AID 493084; further: 0% is about no effect
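TRHR-expressing cells, plated overnight in medium with 10% serum, were loaded with fluo-8 calcium dye at room temperature. After a 10 s baseline, library compound was pin-added and calcium release was recorded kinetically (ex 480/em 530) as agonist response.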
D1 PAM: human D1 dopamine receptor positive modulation. potentiation, % at 10 µM. actives 0.036% (n = 360,000). AID 504651. HEK293 TREx D1 cells, calcium flux, dopamine EC20 potentiation. P21728; in the data active means potentiation above about 30%; further: 0% is about no effect
Starred values were filed as active, the others as inactive; . = no result given; ! = not active in a repeat. Hits are enriched below; roughly 4.6% of the tested compounds scored in any of these assays. Unless noted, no stated cut-off is given here; in the data, active means activation above about 30%; inactive means the rest.

SMILES | D1 ag | TRHR enhancer | D1 antagonist | TRHR ag | D1 PAM
Cc1nn(C(C)C(=O)Nc2ccccc2C(F)(F)F)c(=O)c2c1sc1ccccc12 (stereo unspecified) | 1.2 | -6.3 | -47.2* | -0.4 | -2.9
Cc1cc(/C=C2/C(=O)N(C)C(=S)N2C)ccc1N1CCCC1 | 127.5* | -3.2 | . | 28.8 | 7.5
COc1ccc2c(c1)c1c(c(=O)n(-c3ccc(OC)c(OC)c3)c(=O)n1Cc1ccccc1C)n2C | 3.5 | 3.4 | -13.5 | -1.3 | -0.5
O=C1CC(NNC(=O)c2ccccc2)C(=O)N1 (stereo unspecified) | 2.0 | -4.9 | -40.5* | -0.1 | -4.6
CCOC(=O)C1CCN(c2nc3ccccc3nc2C(C#N)C(=O)OC(C)C)CC1 (stereo unspecified) | 5.6 | -7.5 | -0.6 | 2.2 | 7.8
O=[N+]([O-])c1ccc(NC(=S)NCc2ccncc2)cc1 | 32.0* | -0.9 | -41.3* | 0.7 | -14.6
Cc1ccc(S(=O)(=O)/C(C#N)=C/c2c(N3CCC(C(N)=O)CC3)nc3c(C)cccn3c2=O)cc1 | 10.7 | -1.7 | -46.6* | -0.3 | -1.5
CCc1cccc(NC(=O)c2sc3nc[nH]c(=O)c3c2C)c1 | 2.9 | -0.9 | -9.7 | -0.5 | -5.3
CC(C)(C)c1ccc(C(=O)NCC(c2cccnc2)N2CCc3ccccc3C2)cc1 (stereo unspecified) | 2.6 | 1.3 | 7.1 | -1.1 | 1.4
COc1ccc(-c2ccc3c(N)c(C(=O)NC(C)C)sc3n2)cc1OC | 1.2 | 7.3 | 17.8 | -3.0 | 2.8
O=C1CSC(c2ccccn2)N1c1ccc(Cl)c(Cl)c1 (stereo unspecified) | 9.7 | 6.9 | 5.9 | -1.0 | -4.2
CCOc1cc(/C=N/Nc2nncc(-c3ccccc3)n2)ccc1O | -0.8 | 2.6 | -18.7 | 0.4 | 7.1
COc1ccccc1NC(=O)CN(c1ccc(C)cc1)S(=O)(=O)c1c(C)n[nH]c1C | 4.2 | 2.3 | -53.5* | -0.5 | -8.4
COc1ccc(C(CNC(=O)CNC(=O)c2cccc(Cl)c2)N2CCCC2)cc1 (stereo unspecified) | 4.9 | 2.8 | -37.4* | -0.1 | .
CC(C)=CCN1CCN(Cc2ccc(C#CC(C)(C)O)s2)CC1CCO (stereo unspecified) | 5.7 | -5.5 | -36.7* | 4.0 | -7.0
CC(=O)c1ccc(NC(=O)C[n+]2ccccc2)cc1 | 1.2 | 18.4 | -30.5* | 0.0 | -1.9
CCn1c(Cl)c(C=O)s/c1=N\S(=O)(=O)c1ccccc1 | 1.6 | -11.0 | -38.4* | 1.6 | -11.8
CCOc1cc(CNC2CCCC2)c(Cl)cc1OCC(=O)Nc1ccccc1 | 12.5 | 0.7 | -5.2 | 1.8 | -5.1
COc1ccc(C(C)=O)cc1CSc1nc(Nc2ccc(F)c(F)c2)c2ccccc2n1 | 2.3 | 1.4 | 31.5 | -0.1 | -5.6
Cc1ccc(S(=O)(=O)NCC(=O)NCCc2c[nH]c3ccccc23)cc1C | 0.1 | 33.5* | -0.9 | -0.8 | -2.5
O=c1c2[nH]c3cc(Br)sc3c2cnn1Cc1ccccc1F | 2.0 | -0.8 | 6.4 | -2.4 | 3.0
Cc1cc(C(=O)NCc2ccccc2Cl)c2ccccc2n1 | 6.8 | 5.6 | -62.5* | -1.4 | -10.2
C/C(=N\NC(=O)c1ccn(C)n1)c1cccc(NC(=O)c2ccncc2)c1 | -0.1 | -3.1 | -46.5* | -0.4 | 1.1
C=CCn1c(SCC(=O)NC2CCCCC2)nnc1-c1ccccn1 | 3.1 | -0.4 | -31.8* | -0.2 | -7.0
CC(=O)c1c(C)n(CC(=O)NCc2ccco2)c2ccccc12 | 0.8 | 35.1* | 8.6 | -0.2 | -3.5
CCOC(=O)c1c(S(=O)(=O)NCC(=O)Nc2cccc(SC)c2)c(C)n(C)c1C | 1.2 | -8.3 | -6.2 | -0.9 | -0.7
CC1=NN(c2ccc(Cl)cc2)C(=O)C1 | 5.9 | -2.0 | 17.6 | 0.8 | 2.7
CCCNC(=S)Nc1ccc2nc(-c3ccccn3)c(-c3ccccn3)nc2c1 | 1.6 | 2.8 | -37.2* | 0.4 | -10.7
O=C(O)CCC(=O)N1CCN(c2nc(-c3ccccc3)c3cc(Br)ccc3n2)CC1 | 0.3 | 5.6 | 9.7 | 0.0 | -1.4
Cc1ccc(CNc2nc3ccccc3n3c(C)nnc23)cc1 | 1.9 | 0.3 | 8.9 | 0.2 | -3.1

Assay outcomes: PubChem BioAssay, National Center for Advancing Translational Sciences (NCATS)
